Assay results as given in the OligoGym collection.

Target: SIAE
Assay: pooled miR-30 sensor sort-seq; sequence = guide strand
Details: shRNA
Also: reference of the scale not given here.

Sequence	sensor-assay potency score (higher = more potent)
TTTCACACTGGTCACTTTCTTC	-0.603
TTATTTTCTCCAAAGTCTGTTG	-0.694
TTGAGGTCCAATTTGTCTGTAG	0.183
TTAAATATCTGTAACACAGTCA	0.571
TTTAACTCGAACAACAGTTTGC	-0.109
TAACACAGTCATCTGCATGTTA	-0.177
TACAGAGCCAGACATCTCCAAA	-1.12
TAGACAACTCCCTTGTAGCATT	-0.9
TATCTTGTTGTCCTTTTTCTGC	-1.26

Target: SIK3
Assay: as above
Details: shRNA

Sequence	sensor-assay potency score (higher = more potent)
TCTGTTTGAACTTCCGACGTGC	0.851
TACTTGAACTCTTACTGTCTTG	-0.689
TTATCTATGATCTTGATAGCAA	-0.377
TTCATAATTTGAACTTCCCGGA	-0.153
TTAGTTGTTGGCATTCAGCTAT	-0.107
TACATAAGCATCGTCGCTGTTC	-0.402
TATGATCTTGATAGCAACCTTG	-0.675
TAGCTGAGCAGAATGTCTGTAA	-0.0523
TTAATGACTGCAGTGTCTGTTC	-0.0807
TTGAACTCTTACTGTCTTGGAA	-0.119
TCTAACACCAACATATGGCGGA	0.184
TAAATCACGATGAACAATGTTC	-0.457

Target: SIPA1L2
Assay: as above
Details: shRNA

Sequence	sensor-assay potency score (higher = more potent)
TAATCTAATCCTGAGATGCGGA	-0.642
TACAACATTCTTGGAATCCTTT	-0.254
TTATACATCTCTTCCTCTGTGC	0.628
TAACAGTTCGAAGCTTTCGGAA	-0.928
TACTTTTTGAACAGTGAGCTGA	0.29
TTGAACTTTGAAGAGGCTCTGC	0.37
TAGCTTGTGCTTCTCTTCTTGT	-0.716
TTCAGCACAGTTGTCTACCGAG	-0.567
TTGTCGAAGAATTAATTCCAGC	-1.01
TTGTCTTGTTTTTCCTTCCGAA	-0.306
TTGTTCATCAAGCTTGAGCAGC	-0.923
TAGCGCTTCACTTTCTCCCTGT	0.691

Target: SIRPD
Assay: as above
Details: shRNA

Sequence	sensor-assay potency score (higher = more potent)
TTGAACCACAAGACAGGTCCAT	-0.0742
ATTTATTGTACGATCAAGCTGG	0.545
TACAGTCTGTGACATCTCCGTT	-0.562
TACTCCTTGATAGCTCTTCCTT	-0.857
TTACTCTGGGAAAGTTACCTTG	-0.709
TTGCACATGGAACACATGTGTG	-0.922
TTTGTTATTTACTTGTACGTTC	0.326
